A short description of assay [1]: TOX21_p53_BLA_p2_viability: Viability Assessment in the Tox21 HCT-116 p53 Agonism Beta-lactamase Assay, Phase 2 (AID 2283591).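 Note: compound exposure lasted 16 h at 37 °C; actives lower the ATP signal meaning cytotoxicity.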 The method, boiled down: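 HCT116 p53-bla cells, 4000/well, dosed after 5 h plating (217-fold dilution of DMSO stocks) and incubated 16 h at 37C. Viability taken as cellular ATP by CellTiter-Glo luminescence after 30 min RT; signal loss marks cytotoxicity.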

The target in assay [2] is Cellular tumor antigen p53 (Homo sapiens) (UniProt P04637). Briefly: TOX21_p53_BLA_p2_ratio: Tox21 HCT-116 p53 Agonism Beta-lactamase Assay, Ratio, Phase 2 (AID 2283592). The method in brief: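 Read-out is the blue/green (460/530 nm, 405 nm excitation) ratio after 2 h CCF4-AM loading, fitted as gain versus DMSO. Compounds, pinned at 217-fold dilution from DMSO stocks, stayed 16 h on HCT-116 beta-lactamase reporter cells seeded 5 h earlier.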
Cellular tumor antigen p53 (Homo sapiens), sequence (P04637 whole entry, looked up): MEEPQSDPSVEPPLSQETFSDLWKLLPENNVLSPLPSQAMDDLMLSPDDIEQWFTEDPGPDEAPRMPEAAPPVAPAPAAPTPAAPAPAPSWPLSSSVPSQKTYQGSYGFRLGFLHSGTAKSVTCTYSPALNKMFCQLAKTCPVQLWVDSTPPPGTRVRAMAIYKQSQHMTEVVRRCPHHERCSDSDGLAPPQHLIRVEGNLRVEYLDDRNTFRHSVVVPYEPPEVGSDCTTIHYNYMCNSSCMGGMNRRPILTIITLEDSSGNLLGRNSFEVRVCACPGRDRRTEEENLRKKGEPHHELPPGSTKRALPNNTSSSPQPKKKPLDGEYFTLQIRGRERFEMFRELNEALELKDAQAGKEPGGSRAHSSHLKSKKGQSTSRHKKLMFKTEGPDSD

A short description of assay [3]: TOX21_p53_BLA_p3_viability: Viability Assessment in the Tox21 HCT-116 p53 Agonism Beta-lactamase Assay, Phase 3 (AID 2283593).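 Note: cells exposed to compound for 16 h before reading.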 The method in brief: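 HCT116 cells, 4000/well, dosed 5 h after plating by pin transfer (217-fold dilution from DMSO stock) and incubated 16 h at 37C, 5% CO2. Viability read as ATP luminescence with CellTiter-Glo after 30 min at room temperature.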

The target in assay [4] is Cellular tumor antigen p53 (Homo sapiens) (UniProt P04637). Briefly: TOX21_p53_BLA_p3_ratio: Tox21 HCT-116 p53 Agonism Beta-lactamase Assay, Ratio, Phase 3 (AID 2283596). The method, boiled down: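 Cells were seeded at 4000/well, rested 5 h at 37C, then dosed with DMSO compound solutions (217-fold dilution) for 16 h. CCF4-AM substrate was loaded for 2 h at room temperature, and the 460/530 nm emission ratio was fitted for gain of signal versus DMSO.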

Assay [5] can be described thus: TOX21_p53_BLA_p4_viability: Viability Assessment in the Tox21 HCT-116 p53 Agonism Beta-lactamase Assay, Phase 4 (AID 2283597).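 Note: hits lower the luminescence signal meaning cytotoxicity.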 The method in brief: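 Cytotoxicity as reduced cellular ATP (CellTiter-Glo luminescence, 30 min room temperature), measured in the same wells following the CCF4 FRET p53 reading. Human HCT-116 cells received compounds in DMSO (217-fold dilution) for 16 h.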

Assay [6] concerns the target Cellular tumor antigen p53 (Homo sapiens) (UniProt P04637). Briefly: TOX21_p53_BLA_p5_ratio: Tox21 HCT-116 p53 Agonism Beta-lactamase Assay, Ratio, Phase 5 (AID 2283599). The method, boiled down: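 HCT-116 p53-bla cells (4000/well) plated 5 h, dosed with compound (217-fold DMSO dilution) for 16 h at 37 C; CCF4-AM substrate 2 h at room temperature. Activity is the 460/530 nm emission ratio (405 nm excitation), fitted in gain-of-signal direction versus DMSO.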

Assay [7] in a line: TOX21_p53_BLA_p5_viability: Viability Assessment in the Tox21 HCT-116 p53 Agonism Beta-lactamase Assay, Phase 5 (AID 2283600). The method, boiled down:
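Viability came from CellTiter-Glo ATP luminescence, read after 30 min at room temperature. Before this, HCT-116 p53-bla cells (4000/well) had 16 hours of compound exposure at 37C, with DMSO stocks diluted 217-fold on transfer.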

The target in assay [8] is Cellular tumor antigen p53 (Homo sapiens) (UniProt P04637). Briefly: TOX21_p53_BLA_p4_ratio: Tox21 HCT-116 p53 Agonism Beta-lactamase Assay, Ratio, Phase 4 (AID 2283601). The method, boiled down: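 HCT-116 p53 beta-lactamase reporter cells (4000/well) preincubated 5 h, then compound (217-fold dilution of DMSO stock) for 16 h at 37C. CCF4-AM substrate added 2 h at room temperature; 460/530 nm emission ratio fitted upward versus DMSO.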

Each structure is given as a SMILES string. Several values for one entry are separate records, joined by “and”; a condition that tells them apart may be missing. Identical values can stand only once. Inconclusive results are not listed. Activity calls are given as the source filed them. Rule for the calls: active = hit-call score of the fitted dose curve at least 0.9, where 1 is the maximum; inconclusive = response in the unintended direction; inactive = score below 0.9.

One may read the AC50 as the concentration giving half of the maximal activity seen. Turning to `CC1=C(/C=C/C(C)=C/C=C/C(C)=C/C=C/C=C(C)/C=C/C=C(C)/C=C/C2=C(C)C[C@@H](O)CC2(C)C)C(C)(C)C[C@H](O)C1`, the half-maximal activity concentration (AC50) in assay [1] is 40.1 µM (active); in assay [2], 38.8 µM (active); in assay [4], 33.8 µM (active); in assay [5] it was 36.6 µM (active); in assay [6] it was 38.8 µM (active); in assay [7], 43.2 µM (active). Moreover, the concentration at half-maximal activity (AC50) in assay [8] was 36.4 µM (active). Also, the call in assay [3] was inactive.
For the compound `NC(=O)Nc1ccc(Cl)c(Cl)c1`, the call in assay [1], in assay [2], in assay [3], in assay [4], in assay [5] and in assay [6] was inactive. For the same compound, the outcome in assay [7] and in assay [8] was inactive.
With `Nc1nc(F)nc2c1ncn2[C@@H]1O[C@H](CO)[C@@H](O)[C@@H]1O`, the call in assay [1], in assay [3], in assay [5] and in assay [7] was inactive. In addition, the AC50 in assay [2] is 21.1 µM (active) and 20 µM (active); in assay [4] it was 13.2 µM (active) and 20.6 µM (active); in assay [6], 22.5 µM (active) and 25.2 µM (active); in assay [8] it was 22.5 µM (active) and 24 µM (active).
Regarding `O=c1c(-c2ccccc2)c1-c1ccccc1`, the outcome in assay [1], in assay [3], in assay [5], in assay [6], in assay [7] and in assay [8] was inactive. In addition, the results for the half-maximal activity concentration (AC50) in assay [2] and in assay [4] were 23.8 µM (active) and 22.2 µM (active), respectively.
Take `CCCCCCCCC(CCCCCC)C(=O)O` (stereo unspecified): the compound was called inactive in assay [1], in assay [2], in assay [4], in assay [5], in assay [6] and in assay [7]. Further, the outcome in assay [8] was inactive. For the same compound, the AC50 in assay [3] was 65.9 µM (active).
For the compound `CC(CO)(CO)C(=O)O`, the result in assay [1], in assay [2], in assay [3], in assay [4], in assay [5] and in assay [6] was inactive. The outcome in assay [7] was inactive.
`CCC(C)n1ncn(-c2ccc(N3CCN(c4ccc(OC[C@H]5CO[C@](Cn6cncn6)(c6ccc(Cl)cc6Cl)O5)cc4)CC3)cc2)c1=O` (stereo partly specified): the result in assay [1], in assay [2], in assay [3], in assay [4], in assay [5] and in assay [6] was inactive. The call in assay [7] and in assay [8] was inactive.
As for `O[C@@H](CNC[C@H](O)[C@H]1CCc2cc(F)ccc2O1)[C@@H]1CCc2cc(F)ccc2O1`, the AC50 in assay [1] is 34.9 µM (active); in assay [5], 33.5 µM (active); in assay [6], 37.1 µM (active); in assay [7], 43.1 µM (active); in assay [8], 43.4 µM (active). Besides, the outcome in assay [2], in assay [3] and in assay [4] was inactive.
`CCNC(=O)N1CCN(CCCC(c2ccc(F)cc2)c2ccc(F)cc2)CC1`: the outcome in assay [1], in assay [2], in assay [3], in assay [4], in assay [5] and in assay [6] was inactive. In addition, the result in assay [7] and in assay [8] was inactive.
As to `O[C@@H]([C@H](O)[C@H](O)CBr)[C@H](O)CBr`, the outcome in assay [1], in assay [2], in assay [3], in assay [4], in assay [5] and in assay [6] was inactive. For the same compound, the compound was classed as inactive in assay [7].
Consider `CCOC(=O)/C=C(C)/C=C/C=C(C)/C=C/c1c(C)cc(OC)c(C)c1C`, for which the compound was called inactive in assay [1], in assay [2], in assay [3], in assay [4], in assay [5] and in assay [6]. Moreover, the compound was called inactive in assay [7] and in assay [8].
In the case of `Clc1ccc(C(Cn2ccnc2)OCc2c(Cl)cccc2Cl)c(Cl)c1` (stereo unspecified), the compound was called inactive in assay [1], in assay [3], in assay [5], in assay [6] and in assay [7]. For the same compound, the AC50 is 17.7 µM (active) in assay [2], 17.9 µM (active) in assay [4] and 16.7 µM (active) in assay [8].
For `CC[C@H]1OC(=O)[C@H](C)C(=O)[C@H](C)[C@@H](O[C@@H]2O[C@H](C)C[C@H](N(C)C)[C@H]2O)[C@](C)(OC)C[C@@H](C)C(=O)[C@H](C)[C@H]2N(CCCCn3cnc(-c4cccnc4)c3)C(=O)O[C@]12C`, the result in assay [1], in assay [2], in assay [3], in assay [4], in assay [5] and in assay [6] was inactive. Further, the result in assay [7] and in assay [8] was inactive.
With `CNCCCC1c2ccccc2C=Cc2ccccc21`, the compound was called inactive in assay [1], in assay [2], in assay [3], in assay [4], in assay [5] and in assay [6]. The compound was called inactive in assay [7] and in assay [8].
`N=C(N)c1ccc(OCCCOc2ccc(C(=N)N)cc2)cc1`: the result in assay [1], in assay [2], in assay [3], in assay [4], in assay [5] and in assay [6] was inactive. Besides, the outcome in assay [7] and in assay [8] was inactive.
For `COc1ccccc1N1CCN(CC(O)COc2cccc3ccccc23)CC1` (stereo unspecified), the call in assay [1], in assay [2], in assay [3], in assay [4], in assay [6] and in assay [7] was inactive. For the same compound, the outcome in assay [8] was inactive. Besides, the half-maximal activity concentration (AC50) in assay [5] is 23 µM (active).
For `Nc1ccc(C(=O)Oc2ccccc2)c(O)c1`, the outcome in assay [1], in assay [2], in assay [3], in assay [4], in assay [5] and in assay [6] was inactive. Besides, in assay [7], the compound was classed as inactive.
In the case of `C[C@@H](O[C@H]1OCCN(Cc2n[nH]c(=O)[nH]2)[C@H]1c1ccc(F)cc1)c1cc(C(F)(F)F)cc(C(F)(F)F)c1`, the AC50 in assay [1] is 31.3 µM (active); in assay [3] it was 33.4 µM (active); in assay [5] it was 29.1 µM (active); in assay [6] it was 34.2 µM (active); in assay [7] it was 37.5 µM (active); in assay [8] it was 35.1 µM (active). The outcome in assay [2] and in assay [4] was inactive.
In the case of `CN1CC(=O)N/C1=N/C(=O)Nc1cccc(Cl)c1`, the compound was called inactive in assay [1], in assay [2], in assay [3], in assay [4], in assay [5] and in assay [6]. In addition, the compound was classed as inactive in assay [7] and in assay [8].
As to `CC[C@@H](CO)NCCN[C@@H](CC)CO`, the compound was classed as inactive in assay [1], in assay [2], in assay [3], in assay [4], in assay [5] and in assay [6]. Also, the compound was classed as inactive in assay [7] and in assay [8].
With `Nc1ccc(C(=O)Nc2ccccc2N)cc1`, the compound was classed as inactive in assay [1], in assay [3], in assay [6], in assay [7] and in assay [8]. Besides, the results for the half-maximal activity concentration (AC50) in assay [2], in assay [4] and in assay [5] were 12.6 µM (active), 21.1 µM (active) and 20.9 µM (active), respectively.
As to `C1CCCC1.C1CCCC1.[Cl][V][Cl]`, the compound was classed as inactive in assay [1], in assay [2], in assay [3], in assay [4], in assay [6] and in assay [7]. In addition, in assay [8], the outcome was inactive. In assay [5], the half-maximal activity concentration (AC50) was 40.3 µM (active).
As to `Cc1onc(-c2c(F)cccc2Cl)c1C(=O)N[C@@H]1C(=O)N2[C@@H]1SC(C)(C)[C@@H]2C(=O)O`, the compound was called inactive in assay [1], in assay [2], in assay [3], in assay [4], in assay [5] and in assay [6]. Besides, the result in assay [7] and in assay [8] was inactive.

Source of the values: PubChem BioAssay (EPA / NIEHS).
